Screening data (PubChem)
Sampled rows, rich in hits. Any-hit rate of the full collection: about 3.3%.
AmpC inh no detg: AmpC beta-lactamase inhibition without detergent; P00811; AmpC nitrocefin hydrolysis, absorbance 480 nm, 0.0001% Triton; Potency, µM (top dose mostly 57.1 µM), for the others: top-dose activity change, negative = inhibition, most hits filed as inhibitors; 0.52% of 330,000 active;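 note: plate controls were no compound for no effect and no enzyme for full effect; nearly all actives have a fitted effect of over 20% in size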
Target sequence (P00811 whole entry, looked up): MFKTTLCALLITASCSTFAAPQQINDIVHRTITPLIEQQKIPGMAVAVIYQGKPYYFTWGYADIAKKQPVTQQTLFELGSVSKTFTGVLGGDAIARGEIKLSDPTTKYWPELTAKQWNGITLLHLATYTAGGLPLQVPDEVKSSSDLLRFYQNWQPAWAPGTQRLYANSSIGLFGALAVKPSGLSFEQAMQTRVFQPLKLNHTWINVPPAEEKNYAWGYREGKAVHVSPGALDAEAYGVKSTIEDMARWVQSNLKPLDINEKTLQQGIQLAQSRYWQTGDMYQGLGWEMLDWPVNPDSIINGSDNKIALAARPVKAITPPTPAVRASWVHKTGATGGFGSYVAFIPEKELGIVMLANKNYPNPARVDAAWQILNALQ
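20 mM phosphate pH 7.0 + 0.01% (detergent screen) or 0.0001% Triton X-100; 5.3 nM AmpC reagent; cpd preinc 15 min RT; nitrocefin (800 uM stock) to start; A480 q20 s × 4 min; Activity was normalised to no-enzyme and no-compound control wells.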
AmpC inh detg: blocks E. coli AmpC beta-lactamase in detergent assay; P00811; AmpC hydrolysis of nitrocefin, absorbance 480 nm, 0.01% Triton; Potency, µM (titrated, usually from 114 µM), for inactives: top-dose activity change, negative = inhibition, hits mostly inhibitors; 0.041% of 370,000 active;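 note: 0% = no-compound wells and -100% = no-enzyme wells; nearly all actives have a fitted effect of over 25% in size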
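20 mM phosphate pH 7.0 + 0.01% (detergent screen) or 0.0001% Triton X-100; 5.3 nM AmpC reagent; cpd preinc 15 min RT; nitrocefin (800 uM stock) to start; A480 q20 s × 4 min; Activity was normalised to no-enzyme and no-compound control wells.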
Sm TGR block: inhibitors of Schistosoma mansoni thioredoxin glutathione reductase; purified TGR, DTNB reduction, TNB absorbance 405 nm; Potency, µM (doses to about 114 µM), for the others: at the highest dose activity change, negative = inhibition, hits mostly inhibitors; 3% of 360,000 active; note: nearly all actives have a fitted effect of over 60% in size
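TGR 20 nM + NADPH 100 uM (dispensed conc.), cpd preinc 15 min RT; start with NADPH (500 uM addition) then DTNB (15 mM addition). Kinetic TNB absorbance, 405 nm filter. Four-parameter Hill fit across titration.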
Starred values were filed as active, the others as inactive; [ ] = remark or other dose. Calls come from the whole dose curve; as a rule, active = well fitted curve in the direction sought with a large enough effect; inconclusive = small, poorly fitted or top-dose-only effect, or another doubt; inactive = no such curve, though single readings can be large; an effect the other way counts as inactive or inconclusive. Unless noted, % is set by controls: 0 for no effect and ±100 for the full control effect; potency is the fitted concentration of half-maximal effect.

Results for CCOC(=O)N1CCC2(CC1)OC(=O)C(C)=C2C(=O)NCc1cccc(F)c1 ?
AmpC inh detg: 15%; Sm TGR block: 4%

How did Cc1cc(/C=N/NC(=O)C(O)(c2ccccc2)c2ccccc2)c(C)n1-c1ccccc1 do in these assays?
AmpC inh no detg: -27%; AmpC inh detg: 3%; Sm TGR block: 1%

Results for COc1ccccc1OCC(=O)Nc1ccc(N2CCCCC2)cc1 ?
AmpC inh no detg: -20%[11.4 µM]; AmpC inh detg: -9%; Sm TGR block: 0%

What do the screens show for `CCN(CC(=O)NC(C)(C)C)C(=O)COc1c(Cl)cc(Cl)c2ccc(C)nc12`?
AmpC inh no detg: 173%; AmpC inh detg: 7%; Sm TGR block: 16µM*

Results for COc1cc2c(cc1OC)C1=C(C#N)CCC(=NC(=O)c3ccc(Cl)cc3)N1CC2 ?
AmpC inh no detg: -9%; AmpC inh detg: -2%; Sm TGR block: 10%

Results for O=C(O)C1C2CCC(O2)C1C(=O)NCc1ccccc1Br (stereo not given) ?
AmpC inh no detg: -7%; AmpC inh detg: -2%; Sm TGR block: 10%

Results for Cc1nn(C)cc1S(=O)(=O)NCc1ccccc1Cl ?
AmpC inh no detg: -14%; AmpC inh detg: 3%; Sm TGR block: -20%

What do the screens show for `O=C(CSc1ccc(Br)c2cccc(Cl)c12)Nc1ccc(S(=O)(=O)Nc2nccs2)cc1`?
AmpC inh no detg: 2.5µM*; AmpC inh detg: 2%

How did COc1ccc(CN2CCC(N3CC(C)OC(C)C3)CC2)c(OC)c1 (stereo not given) do in these assays?
AmpC inh no detg: -1%; AmpC inh detg: -7%; Sm TGR block: 10%

Results for CCOc1ccc(C(=O)N2CCCCCC2)cc1 ?
AmpC inh no detg: -5%; AmpC inh detg: -3%; Sm TGR block: -2%

What do the screens show for `O=C(NC(=S)Nc1ccc2c(c1)OCO2)c1ccccc1`?
AmpC inh no detg: -33%; AmpC inh detg: 5%; Sm TGR block: 14µM*

How did CCCn1c(C)nc2c(c1=O)c1nc3ccccc3nc1n2CCC1=CCCCC1 do in these assays?
AmpC inh no detg: -6%; AmpC inh detg: -7%; Sm TGR block: -21%

What do the screens show for `COc1ccc(NC(=O)Cn2cc(C(=O)C3CC3)c3ccccc32)cc1`?
AmpC inh no detg: -14%; AmpC inh detg: 0%; Sm TGR block: 3%

How did O=c1nc(Nc2ccccc2)oc2ccccc12 do in these assays?
AmpC inh no detg: -8%; AmpC inh detg: -1%; Sm TGR block: 9%

What do the screens show for `Cc1ccc(C2C=C(c3ccc(Cl)cc3)Nc3nc(NS(=O)(=O)c4ccccc4)nn32)cc1` (stereo not given)?
AmpC inh detg: 0%; Sm TGR block: 32µM*

What do the screens show for `Cc1cc(C)nc(OC(=O)c2c(Cl)cc(Cl)cc2Cl)n1`?
AmpC inh no detg: 24%; AmpC inh detg: 1%; Sm TGR block: 7%

Results for C[n+]1ccccc1/C=C/c1ccc(F)c(F)c1 ?
AmpC inh no detg: -28%; AmpC inh detg: -22%; Sm TGR block: -11%

What do the screens show for `Cc1ccc(-c2cc(C(=O)O)c3cc(Br)ccc3n2)o1`?
AmpC inh no detg: -26%; AmpC inh detg: -13%; Sm TGR block: 2µM*

How did C#CCOCCOCCOCCNc1nc(N2CCN(C(=O)[C@H]([C@@H](C)CC)n3cc([C@@H](N)CC(C)C)nn3)CC2)nc(N2CCN(C(=O)[C@H]([C@@H](C)CC)n3cc([C@@H](N)CC(C)C)nn3)CC2)n1 do in these assays?
AmpC inh no detg: 197%; AmpC inh detg: 1%; Sm TGR block: 28µM*

Results for CCc1ccccc1NC(=O)CN(C)Cc1c(O)ccc2ccccc12 ?
AmpC inh no detg: -28%; AmpC inh detg: -14%; Sm TGR block: 0.71µM*

What do the screens show for `C[n+]1ccccc1/C=C/c1ccccc1Cl`?
AmpC inh no detg: -16%; AmpC inh detg: inconclusive; Sm TGR block: 22µM*

What do the screens show for `Cc1ccc(NN=C2c3ccccc3-c3ccccc32)cc1`?
AmpC inh no detg: 11µM*; AmpC inh detg: inconclusive; Sm TGR block: -25%

How did N#CCCN(Cc1cccnc1)C(=S)NC1CC2C=CC1C2 (stereo not given) do in these assays?
AmpC inh no detg: -11%; AmpC inh detg: inconclusive; Sm TGR block: 0%

How did CC[C@@H](CO)NC(=O)[C@@H]1C=C2c3cccc4c3c(cn4C)C[C@H]2N(C)C1 do in these assays?
AmpC inh no detg: 21%; AmpC inh detg: 3%; Sm TGR block: 8.9µM*

Results for Cc1cc(CNC(=O)CC2C(=O)NCCN2CC(c2ccccc2)c2ccccc2)on1 (stereo not given) ?
AmpC inh no detg: 38%; AmpC inh detg: -6%; Sm TGR block: inconclusive

Results for CCN1C(=O)/C(=C\c2ccc([N+](=O)[O-])s2)C(=O)NC1=S ?
AmpC inh no detg: -59%; AmpC inh detg: inconclusive; Sm TGR block: 2.8µM*

How did Cc1ccccc1NC(=O)C1CCC(CNS(=O)(=O)c2ccc3c(c2)C(C)(C)C(=O)N3C)CC1 (stereo not given) do in these assays?
AmpC inh detg: 1%; Sm TGR block: 24%

How did Cc1ccc2c(c1)sc1nc(=O)ccn12 do in these assays?
AmpC inh no detg: -14%; AmpC inh detg: -4%; Sm TGR block: 1%

Results for COc1ccc(NC2c3ccccc3C(=O)N2Cc2ccco2)cc1OC (stereo not given) ?
AmpC inh no detg: -12%; AmpC inh detg: -16%; Sm TGR block: -35%

Results for CC(=O)Oc1ccc(C(=O)[C@H]2[C@H]3C(=O)N(c4ccc(C)cc4)C(=O)[C@H]3[C@@H]3C=CC=NN32)cc1 ?
AmpC inh no detg: 146%; AmpC inh detg: -9%; Sm TGR block: inconclusive

What do the screens show for `Cc1ccc2[nH]c3c(NCCN4CCOCC4)ncnc3c2c1`?
AmpC inh no detg: -23%; AmpC inh detg: 0%; Sm TGR block: -17%

What do the screens show for `CCOC(=O)CSC(=S)NC(=O)c1ccc(OC)cc1`?
AmpC inh no detg: -13%; AmpC inh detg: -14%; Sm TGR block: 8.9µM*

Results for Cc1ccccc1NC(=O)C(C)O/N=C/c1cccc([N+](=O)[O-])c1 (stereo not given) ?
AmpC inh no detg: -7%; AmpC inh detg: 0%; Sm TGR block: 4%

What do the screens show for `COc1cc2cc3c(N)c(C(=O)Nc4sc(C)c(C)c4C#N)sc3nc2cc1OC`?
AmpC inh no detg: 25%; AmpC inh detg: -1%; Sm TGR block: 27%

Results for Cc1ccc(S(=O)(=O)N2CCN(C(=O)COC(=O)C3(C)CC3(Cl)Cl)CC2)c(C)c1 (stereo not given) ?
AmpC inh no detg: 47%; AmpC inh detg: -10%; Sm TGR block: -8%

Results for O=S(=O)(/N=C(\Sc1ccccc1)c1ccccc1)c1ccc(Cl)cc1 ?
AmpC inh no detg: -6%; AmpC inh detg: 4%; Sm TGR block: 0%

Results for NNC(=O)/C(=N/Nc1ccccc1)S(=O)(=O)c1ccc(Cl)cc1 ?
AmpC inh no detg: 40µM*; AmpC inh detg: inconclusive; Sm TGR block: 3%

Results for CCn1cc(C(=O)NC(=S)Nc2ccccc2[N+](=O)[O-])cn1 ?
AmpC inh no detg: -2%; AmpC inh detg: -4%; Sm TGR block: -4%
